Measurements reported in the supplement of paper PMC10338343.
± gives the standard deviation. The full ranking holds about 5,500 sequences; the median of “pre-steady-state target cleavage rate” is about 0.1, and the highest 2% start at about 0.64. The full list was thinned out, with the highest values kept by preference.

System: MIWI (PIWIL1) piRISC loaded with piRNA #2 (30 nt)
Assay: pre-steady-state target cleavage rate (min^-1); MIWI and MILI are mouse PIWI proteins and EfPiwi is from a freshwater sponge; tags in brackets are library labels; higher = faster piRNA-guided slicing of the target
Conditions: guide: piRNA #2 5'p-UUAGGUAACCCAGUAGAUCCAGAGGAAUUC; auxiliary factor: 500 nM mouse GTSF1
Procedure: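 Cleave-'n-Seq: a library of target RNAs (target site embedded in constant flanks, ACAGCATTCCGCGTTAGTGATATCCG... 5' flank; DNA-blocked outside the site) at 0.1 nM was incubated with 1 nM active mouse MILI or MIWI piRISC (synthetic 5'-monophosphorylated piRNA guide) with or without 500 nM mouse GTSF1 at 33 °C for 1 min to 16 h. Uncleaved targets were sequenced and normalised to non-target controls, and the pooled three trials were fitted to a burst-and-steady-state model to give the pre-steady-state cleavage rate (min^-1; k3 is constrained to at most 1e-4). Sequence is the target site only; target names encode pairing extent (gX:gY) and contiguous / 1-mismatch / 2-mismatch / bulge geometry. Fits with R² ≤ 0 are excluded.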

Row | Sequence | pre-steady-state target cleavage rate
1 | CAAUUCCUCUGGAUCUACUGGGUUAACUAA | 0.386 ± 0.098
2 | CUUAUCCUCUGGAUCUUCUGGGAUACCUAA | 0.144 ± 0.025
3 | CAAUUCCUCCGGAUCUACUGGGUUACCUAA | 0.677 ± 0.096
4 | CUUAAGCAGAGGAUCUACUGGGUUACCUAA | 0.0315 ± 0.0087
5 | CUUAAGCUCUGCAUCUACUGGGUUAGCUAA | 0.182 ± 0.027
6 | CUUUUCCUCUGGAUCUACUGGGUUACCAUAA | 0.422 ± 0.047
7 | CUAUUCCACUGGAUCUACUGGGUUAGCUAA | 0.16 ± 0.04
8 | CUAUUCCUGUGGAUCUACUGGGUUACGUAA | 0.47 ± 0.052
9 | CUUUUCCUCAGGAUCUACUGGGUUAGCUAA | 0.133 ± 0.041
10 | CAAUUCCACUCGAUCUACUGGGUUACCUAA | 0.798 ± 0.047
11 | CUUAUCCUCUGGUUCUACUGCGUUACCUAA | 0.455 ± 0.04
12 | CAAUUCCUCUGGCAUCUACUGGGUUACCUAA | 0.636 ± 0.17
13 | CAAUUCCUCUGGAUUUACUGGGUUACCUAA | 0.681 ± 0.062
14 | GAAUUCCUCUGGAUCUACUGCGUUACCUAA | 0.469 ± 0.056
15 | GAAUUCCUCUCGAUCUACUGGGUUACCUAA | 0.642 ± 0.068
16 | CUUUACCUCUGGAUCUACUCGGUUACCUAA | 0.0688 ± 0.0087
17 | CUUAAGGAGAGGUUCUACUGGGUUUCCUAA | 0.00421 ± 0.0042
18 | CUUAACCACUGGAUCUACUGGGUUACGUAA | 0.402 ± 0.031
19 | CUUAUACCUCUGGAUCUACUGGGUUACCUAA | 0.389 ± 0.061
20 | CAAUUCCUCUGGAUCUUCUGGGUUACCUAA | 0.49 ± 0.065
21 | GAAUUCCUCUGGAUCUGCUGGGUUACCUAA | 0.213 ± 0.044
22 | CAAUUCCUCUGGAUCUACUGCGUUACCUAA | 0.593 ± 0.069
23 | CUUAAGGUCUGGAUCUACUGGGUUUGCUAA | 0.0859 ± 0.018
24 | CUUUUCCUCUCGAUCUACUGGGUUACCUUA | 0.539 ± 0.05

Row | Sequence | pre-steady-state target cleavage rate
25 | CUUAAGGAGUGGAUCAACUGGGUUACGUAA | 0.053 ± 0.014
26 | GAAUUCCUCUGGAUGUACAGGGUUACCUAA | 0.413 ± 0.029
27 | GAAUUCCUCUGGAAGUACUGGGUUACCUAA | 0.511 ± 0.047
28 | CUAUUCCUCUGGAUACUACUGGGUUACCUAA | 0.422 ± 0.056
29 | CUUUUCCUCUGGAUCUACUGGGUUACCAAA | 0.477 ± 0.052
30 | CUUAUCCUCUGGAUCUACUGGGUUACCUAA [g2:g26:cont:t1A] | 0.414 ± 0.063
31 | CUUAUCCAUCUGGAUCUACUGGGUUACCUAA | 0.508 ± 0.051
32 | CUUAUCCUCUGGAUCUACAGGGUAACCUAA | 0.128 ± 0.023
33 | CUUAAGGUCUGGAUCUACUGGGUUACAUAA | 0.606 ± 0.054
34 | CUUAUCCUCUGGAUCUUCUGGGUUACCUUA | 0.289 ± 0.053
35 | GAAUUGCUCUGGAUCUACUGGCUUACCUAA | 0.0382 ± 0.014
36 | CUUUUCCGUCUGGAUCUACUGGGUUACCUAA | 0.385 ± 0.039
37 | GAAUUCCUCUAGGAUCUACUGGGUUACCUAA | 0.348 ± 0.074
38 | CUUAAGCUCUGGAUCUACUGGGUUACCUCAA | 0.0988 ± 0.015
39 | CAAUUCCUCUGGUUCUACUGGGUUUCCUAA | 0.951 ± 0.36
40 | CUUAACCUCUGGUUCUACUGGGUUACCUAA | 0.479 ± 0.042
41 | CUUAACCUCUGGAUCUUCAGGGUUACCUAA | 0.112 ± 0.014
42 | CUUAAGGUCUGGAUCUACUGGGUUACCAUA | 0.203 ± 0.029
43 | CUUAUCCUCUGGAUCUUCUGGGUAACCUAA | 0.0522 ± 0.013
44 | CUUAACCUCUGGAUCUACUGUGUUACCUAA | 0.597 ± 0.045
45 | CUUUUCCUCUGGAUCUACUGGGUUACCUAA [g2:g27:cont:t1A] | 0.408 ± 0.057
46 | CAAUUCCUCUCGAUCUACUGCGUUACCUAA | 0.907 ± 0.084
47 | GAAUUCCUCUGGAUACUACUGGGUUACCUAA | 0.373 ± 0.056
48 | GAAUUCCUCUGGAUCUAGUGGGAUACCUAA | 0.0616 ± 0.011

Row | Sequence | pre-steady-state target cleavage rate
49 | CUAUACCUCUGGAUCUACUGGGUUACCUAA | 0.544 ± 0.084
50 | CUAUUCCUCUGAUCUACUGGGUUACCUAA | 0.395 ± 0.048
51 | CUUUACCUCUGGUUCUACUGGGUUACCUAA | 0.514 ± 0.043
52 | CUUUUCCUCAGGAUCUACUGCGUUACCUAA | 0.524 ± 0.062
53 | CUUAACCUCUGGAUCUACUCGGUUACCUUA | 0.052 ± 0.011
54 | GAAUUCCUCUGAGAUCUACUGGGUUACCUAA | 0.381 ± 0.046
55 | CAAUUCCACUGGAUCUACUGGGUUACGUAA | 0.419 ± 0.081
56 | CUUAAGGUCUGGAUCUACUGCGUUACCAAA | 0.109 ± 0.029
57 | CUUAUCCUCUGGAUCUACAGGGUUACCAAA | 0.237 ± 0.03
58 | CUAUUCCUCUGGAUCUACUGGAGUUACCUAA | 0.00422 ± 0.0041
59 | CAAUUCCUCAGGUUCUACUGGGUUACCUAA | 0.709 ± 0.054
60 | CUUAUCCUCUGGAUCUACUGGGUUACAUAA | 0.742 ± 0.048
61 | CAAUUCCUCUCGAUCUUCUGGGUUACCUAA | 0.737 ± 0.059
62 | CAAUUCCUCUUGGAUCUACUGGGUUACCUAA | 0.358 ± 0.046
63 | GAAUUCCUCAGGAUCUACUGGGUUACGUAA | 0.738 ± 0.062
64 | CAAUUCCUCUGGUUCUACUCGGUUACCUAA | 0.167 ± 0.014
65 | CUUAACCUCUGGUUCUACUGCGUUACCUAA | 0.754 ± 0.077
66 | CUUUUCCUCUGCAUCUACUGCGUUACCUAA | 0.49 ± 0.037
67 | CUUUUCCUCUGGAUCUACUGUGUUACCUAA | 0.751 ± 0.048
68 | CUAUUCCUCUCGAUCUUCUGGGUUACCUAA | 0.803 ± 0.07
69 | CUAUUCCUCUGGAUCUACUGUGUUACCUAA | 0.696 ± 0.073
70 | CUUAUCCUCUGGAUCAUCUGGGUUACCUAA | 0.246 ± 0.028
71 | CUUAAGGAGAGGAUCUACUGGGUUAACCUAA | 0.00722 ± 0.0036
72 | CUUAAGGACUGGAUCUACUGGGUUACCAUAA | 0.051 ± 0.039

Row | Sequence | pre-steady-state target cleavage rate
73 | CUUAACCUCUGGAUCUACUGGGUUACCGUAA | 0.155 ± 0.019
74 | CUUAACCUCUGGAUCAACUCGGUUACCUAA | 0.0679 ± 0.013
75 | CUUAAGGUCUGGAACUACUGGCUUACCUAA | 0.027 ± 0.022
76 | CUUAACCUCUCGAUCUACUGGGUUACGUAA | 0.551 ± 0.037
77 | CAAUUCCUCUGGAUCUACUGGGUUACCAUA | 0.518 ± 0.076
78 | CUAAUCCUCUGGAUCUACUGGGUUACGUAA | 0.66 ± 0.052
79 | CAAUUCCUCUCGAUCUACUGGGUUACCUAA | 0.822 ± 0.063
80 | CUUAAGGAGAGGAUCUACUGGGUUACCUAC [g2:g20:cont:t1C] | 0.0183 ± 0.0054
81 | CUUAAGGACAGGAUCUACUGCGUUACCUAA | 0.0331 ± 0.017
82 | CUUAUCCUCUGGAUCUACUGGGAUACCUAA | 0.302 ± 0.039
83 | CUUAAGGACUCGAUCUACUGGGUUAGCUAA | 0.00705 ± 0.0047
84 | CUUAAGGAGAGCGAUCUACUGGGUUACCUAA | 0.00514 ± 0.003
85 | CAAUUCCUCUGGAUCUACUGAGUUACCUAA | 0.869 ± 0.075
86 | CUAUUCCUCUGGAUCUACUGGGUUUCCUAA | 0.344 ± 0.053
87 | GAAUACCUCUGGUUCUACUGGGUUACCUAA | 0.59 ± 0.052
88 | CUUAAGGUGACGAUCUACUGGGUUACCUAA | 0.0052 ± 0.0036
89 | CUUAAGGAGACCUUCUACAGCGUUACCUAA | 0.00566 ± 0.0029
90 | CUAUUCCUCUGGAUCUACUGCGUUACCUAA | 0.521 ± 0.065
91 | CUAUUCCUCUGGAUCUACUGGGUUACCAUAA | 0.553 ± 0.069
92 | CUAAACCUCUGGAUCUACUGGGUUACCUAA | 0.266 ± 0.04
93 | GAAUUCCUCUGGAUUUACUGGGUUACCUAA | 0.425 ± 0.073
94 | CAAUUCCUCUGGAUCUACUGGGAUACCUUA | 0.219 ± 0.046
95 | GAAUUCCUCUUGAUCUACUGGGUUACCUAA | 0.74 ± 0.037
